Screening data from PubChem BioAssay.
APP transl inh: APP translation inhibition; SH-SY5Y APP 5'UTR-luciferase reporter, luminescence; inhibition, % at 2 µM; hit rate 0.82% among 190,000; AID 1285;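 active = inhibition above a set limit, derived from the sample mean plus 3 SD, cut at about 45% in these data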
IEC-6 cytotox: kills IEC-6 intestinal cells in KLF5 counter-screen; hit rate 0.78% among 290,000; IEC-6 cytotoxicity, luminescence viability; inhibition, % at 5 µM; AID 1825; in the data active = inhibition above about 22%
BaF3 tox: reduces parental Ba/F3 cell viability, JAK2V617F counter-screen. AID 1486. hit rate 1.1% among 220,000. inhibition, % at 5.6 µM. CellTiter-Glo ATP luminescence;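 active = inhibition above a per-campaign cutoff, the mean inhibition of all tested compounds plus 3 SD, cut at about 27% in these data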
Ba/F3 V617F tox: reduce viability of Ba/F3 cells dependent on JAK2V617F; Ba/F3 EpoR-JAK2V617F viability, ATP luminescence; hit rate 1.1% among 220,000; inhibition, % at 5.6 µM;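 active = inhibition above the campaign mean plus 3 SD over all tested compounds, cut at about 24% in these data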;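 also: cytokine-independent growth of Ba/F3 cells driven by EpoR plus mutant JAK2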
aSyn UTR inh: MLPCN primary screen, SNCA 5' untranslated region. alpha-synuclein 5'UTR reporter, inhibitor activity. inhibition, % (tested at 7.5 µM). hit rate 0.82% among 300,000. AID 1813; in the data active = inhibition above about 60%;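 also: H4 neuroglioblastoma cells stably carrying SNCA 5'UTR luciferase fusion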
KLF5 inhibitor: kruppel-like factor 5 inhibition; inhibition, % at 5 µM; DLD-1 KLF5 promoter-luciferase reporter, luminescence; hit rate 0.23% among 290,000; AID 1700;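 active = inhibition above a per-plate limit of that plate's mean compound inhibition plus 3 SD, cut at about 60% in these data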;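 also: higher means less KLF5 promoter-driven luciferase light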
Numbers stand for hits. A selection: hits, their analogues and other compounds. The true share with any hit is near 2.2%.

Screening Cc1ccc(S(=O)(=O)n2[nH]c(=O)cc2NC(=O)c2cccs2)cc1 returned APP transl inh inactive, IEC-6 cytotox inactive, BaF3 tox 35, Ba/F3 V617F tox 26, aSyn UTR inh inactive and KLF5 inhibitor inactive.
For C=CCc1cc(Cl)ccc1OCCNCCCOC the results were APP transl inh inactive, IEC-6 cytotox inactive, BaF3 tox 91.5, Ba/F3 V617F tox inactive, aSyn UTR inh inactive and KLF5 inhibitor inactive.
For CC[n+]1c(/C=C2\C=C(C)CC(C)C2)sc2ccccc21 (stereo not given) the results were APP transl inh inactive, IEC-6 cytotox inactive, BaF3 tox 63, Ba/F3 V617F tox 63, aSyn UTR inh inactive and KLF5 inhibitor inactive.
For COc1ccc(Cn2c(C3CCCCC3)nc3c(c(=O)c4ccccc4n3C)c2=O)cc1 the results were IEC-6 cytotox inactive, BaF3 tox inactive, Ba/F3 V617F tox inactive, aSyn UTR inh inactive and KLF5 inhibitor inactive.
`CN1/C(=C\C(=O)COC(=O)CNC(=O)c2ccc3ccccc3c2)C(C)(C)c2ccccc21` gave APP transl inh inactive, IEC-6 cytotox inactive, BaF3 tox 33.9, Ba/F3 V617F tox inactive, aSyn UTR inh inactive and KLF5 inhibitor inactive.
For CN1CCN(C2Cc3cc(Cl)ccc3Sc3cc(F)ccc32)CC1 (stereo not given) the results were aSyn UTR inh 100.8.
`O=C(NCc1ccco1)c1cc([N+](=O)[O-])ccc1N1CCCCC1` gave APP transl inh inactive, IEC-6 cytotox inactive, BaF3 tox inactive, Ba/F3 V617F tox inactive, aSyn UTR inh inactive and KLF5 inhibitor inactive.
For COc1ccc(-c2n(CC(=O)OC3CC(C)CCC3C(C)C)c3ccccc3[n+]2C)cc1 (stereo not given) the results were APP transl inh inactive, IEC-6 cytotox inactive, BaF3 tox 88.6, Ba/F3 V617F tox 100.3, aSyn UTR inh 101.4 and KLF5 inhibitor inactive.
Screening COc1ccc(S(=O)(=O)N2c3ccc(F)cc3CCC2C)cc1 (stereo not given) returned aSyn UTR inh 112.
For CCCCCc1ccc(OCCC[n+]2ccccc2)c(CCCCC)c1 the results were IEC-6 cytotox inactive, BaF3 tox 84.0, Ba/F3 V617F tox 99.9, aSyn UTR inh inactive and KLF5 inhibitor inactive.
Screening O=C(Nc1nccs1)C12CC3CC(C1)CC(C(=O)Nc1nccs1)(C3)C2 returned APP transl inh inactive, IEC-6 cytotox inactive, BaF3 tox inactive, Ba/F3 V617F tox 50, aSyn UTR inh inactive and KLF5 inhibitor inactive.
For O=C1c2cccc3cc([N+](=O)[O-])cc(c23)C(=O)N1c1ccccc1O the results were APP transl inh inactive, IEC-6 cytotox inactive, BaF3 tox 29.4, Ba/F3 V617F tox inactive, aSyn UTR inh inactive and KLF5 inhibitor inactive.
CCOc1ccc(OCCC(=O)OCC(=O)Nc2ccc3c(c2)OCCO3)cc1 was read as aSyn UTR inh inactive.
COc1ccccc1S(=O)(=O)Cc1ccc(C(=O)NC2CC2)o1 was read as IEC-6 cytotox inactive, aSyn UTR inh inactive and KLF5 inhibitor inactive.
`O=[N+]([O-])c1ccc(Nc2ccccn2)c([N+](=O)[O-])c1` gave APP transl inh inactive, IEC-6 cytotox inactive, BaF3 tox 49, Ba/F3 V617F tox 29, aSyn UTR inh inactive and KLF5 inhibitor inactive.
Screening O=C(/C=C/c1ccccc1[N+](=O)[O-])NCCCN1CCCC1=O returned IEC-6 cytotox inactive, aSyn UTR inh inactive and KLF5 inhibitor inactive.
Screening CC(=O)N1CCc2cc(S(=O)(=O)NCC(=O)NCc3ccc(Cl)cc3)ccc21 returned IEC-6 cytotox inactive, aSyn UTR inh inactive and KLF5 inhibitor inactive.
COc1ccccc1NC(=O)COC(=O)c1ccccc1OCC(=O)Nc1ccc(SC(F)F)cc1 was read as APP transl inh inactive, IEC-6 cytotox inactive, BaF3 tox inactive, Ba/F3 V617F tox inactive, aSyn UTR inh inactive and KLF5 inhibitor inactive.
`COc1ccc(/C=N/Nc2cc(C)nc(-n3nc(C)cc3C)n2)cc1` gave APP transl inh inactive, IEC-6 cytotox inactive, BaF3 tox inactive, Ba/F3 V617F tox inactive, aSyn UTR inh inactive and KLF5 inhibitor inactive.
Screening CCOc1ccc(OCc2cccc(C(=O)N/N=C/c3cccnc3)c2)cc1 returned APP transl inh inactive, IEC-6 cytotox inactive, BaF3 tox inactive, Ba/F3 V617F tox inactive, aSyn UTR inh 87 and KLF5 inhibitor inactive.
Screening COC(=O)c1ccccc1NC(=O)CSc1nc(Nc2ccccc2)nc(N2CCOCC2)n1 returned IEC-6 cytotox inactive, aSyn UTR inh inactive and KLF5 inhibitor inactive.
COc1cccc(/C=N/NC(=O)CNC(=O)c2ccc3c(c2)OCCO3)c1O was read as APP transl inh inactive, IEC-6 cytotox inactive, BaF3 tox inactive, Ba/F3 V617F tox inactive, aSyn UTR inh inactive and KLF5 inhibitor inactive.
Screening C=CCc1cc(Cl)ccc1OCCOCCNCCOC returned APP transl inh inactive, IEC-6 cytotox inactive, BaF3 tox inactive, Ba/F3 V617F tox inactive, aSyn UTR inh inactive and KLF5 inhibitor inactive.
For Cc1c(NC(=O)COC(=O)C(c2ccc(Cl)cc2)C(C)C)c(=O)n(-c2ccccc2)n1C (stereo not given) the results were IEC-6 cytotox inactive, BaF3 tox 97, Ba/F3 V617F tox inactive, aSyn UTR inh inactive and KLF5 inhibitor inactive.
For C=CC#CC[N+]1(CC#Cc2ccccc2)CCOCC1 the results were APP transl inh inactive, IEC-6 cytotox inactive, BaF3 tox inactive, Ba/F3 V617F tox inactive, aSyn UTR inh inactive and KLF5 inhibitor inactive.
Screening O=C(CNC(=O)c1cccc(F)c1)N/N=C/c1cc(Br)ccc1OC(=O)/C=C/c1ccco1 returned APP transl inh 52.5, IEC-6 cytotox inactive, BaF3 tox inactive, Ba/F3 V617F tox inactive, aSyn UTR inh inactive and KLF5 inhibitor inactive.
Screening Cc1cccc2cc3c(N)c(C#N)sc3nc12 returned APP transl inh inactive, IEC-6 cytotox inactive, BaF3 tox inactive, Ba/F3 V617F tox inactive, aSyn UTR inh 83.5 and KLF5 inhibitor inactive.
Screening COc1cc(/C=N/NC(=O)Cc2ccc(Br)cc2)cc(OC)c1O returned APP transl inh inactive, IEC-6 cytotox inactive, BaF3 tox inactive, Ba/F3 V617F tox inactive, aSyn UTR inh inactive and KLF5 inhibitor inactive.
Screening COc1ccc(-c2nnn(CC(=O)N(CC(=O)NC3CCCC3)c3ccccc3F)n2)cc1OC returned IEC-6 cytotox inactive, aSyn UTR inh inactive and KLF5 inhibitor inactive.
For Cc1ccc(S(=O)(=O)C2(C(=O)NCCc3ccccc3)CC2)cc1 the results were IEC-6 cytotox inactive, aSyn UTR inh inactive and KLF5 inhibitor inactive.
`CN1c2ccccc2C(C)(C)[C@]12C=Cc1cc(O)ccc1O2` gave APP transl inh inactive, IEC-6 cytotox inactive, BaF3 tox 61, Ba/F3 V617F tox 74, aSyn UTR inh inactive and KLF5 inhibitor inactive.
Screening Cc1c(C)c2ccc(OCC(=O)N(C)C)c(C)c2oc1=O returned APP transl inh inactive, IEC-6 cytotox inactive, BaF3 tox inactive, Ba/F3 V617F tox inactive, aSyn UTR inh inactive and KLF5 inhibitor inactive.
For CCSc1nc2sc3c(c2c(=O)n1-c1ccc(OC)cc1)CCN(C)C3 the results were IEC-6 cytotox inactive, BaF3 tox 38.2, Ba/F3 V617F tox inactive, aSyn UTR inh inactive and KLF5 inhibitor inactive.
Screening COc1cc(C2/C(=C(\O)c3ccc4c(c3)OCCO4)C(=O)C(=O)N2c2nnc(C)s2)cc(OC)c1OC (stereo not given) returned IEC-6 cytotox inactive, aSyn UTR inh inactive and KLF5 inhibitor inactive.
Screening Cn1cnc(S(=O)(=O)N2CCN(C(c3ccc(F)cc3)c3ccc(F)cc3)CC2)c1 returned IEC-6 cytotox inactive, aSyn UTR inh inactive and KLF5 inhibitor inactive.
